Data taken from the supplement of paper PMC6555819.

What was measured:
Assay in all cases: PBM binding z-score (relative to random genomic background probes); higher = stronger binding; sequences stand for … in GC…GCGATTGACAGCGTAGAATGAAGG
[1] = test system: FXR:RXRa (NR concentration 270 nM, RXRa partner concentration 90 nM)
Outline: (§1)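 Binding z-scores take random background probes as their reference. They come from custom Agilent 4×180K protein-binding microarrays incubated 1 h with ligand-free nuclear receptor dimers, with antibodies against each partner (one per run) detecting binding. Scanned fluorescence was regression-normalized.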

[2] = test system: LXRa:RXRa (NR concentration 270 nM, RXRa partner concentration 90 nM)
Outline: as §1

[3] = test system: LXRa homodimer (NR concentration 270 nM)
Outline: as §1

[4] = test system: LXRb:RXRa (NR concentration 270 nM, RXRa partner concentration 90 nM)
Outline: as §1

[5] = test system: LXRb homodimer (NR concentration 270 nM)
Outline: as §1

[6] = test system: PPARa:RXRa (NR concentration 270 nM, RXRa partner concentration 90 nM)
Outline: as §1

[7] = test system: PPARg:RXRa (NR concentration 180 nM, RXRa partner concentration 90 nM)
Outline: as §1

[8] = test system: PPARg:RXRa 270nM:90nM, anti-RXR (NR concentration 270 nM, RXRa partner concentration 90 nM)
Outline: as §1

[9] = test system: PPARg:RXRa 30nM:10nM, anti-RXR (NR concentration 30 nM, RXRa partner concentration 10 nM)
Outline: as §1

[10] = test system: PPARg:RXRa 90nM:30nM, anti-RXR (NR concentration 90 nM, RXRa partner concentration 30 nM)
Outline: as §1

[11] = test system: PPARg:RXRa DBDmut IVT, anti-RXR (DBD mutation: RXRa K156A/R161A, NR concentration 270 nM, RXRa partner concentration 90 nM)
Outline: as §1

[12] = test system: PPARg:RXRa IVT, anti-PPARg (NR concentration 270 nM, RXRa partner concentration 90 nM)
Outline: as §1

[13] = test system: PPARg DBDmut:RXRa IVT, anti-PPARg (DBD mutation: PPARg1 K132A/R137A, NR concentration 270 nM, RXRa partner concentration 90 nM)
Outline: as §1

[14] = test system: PPARg DBDmut IVT, anti-PPARg (DBD mutation: PPARg1 K132A/R137A, NR concentration 270 nM)
Outline: as §1

[15] = test system: PPARg homodimer (NR concentration 180 nM)
Outline: as §1

[16] = test system: PXR:RXRa (NR concentration 270 nM, RXRa partner concentration 90 nM)
Outline: as §1

[17] = test system: PXR homodimer (NR concentration 270 nM)
Outline: as §1

[18] = test system: RARa:RXR (NR concentration 270 nM, RXRa partner concentration 90 nM)
Outline: as §1

[19] = test system: RARa homodimer (NR concentration 270 nM)
Outline: as §1

[20] = test system: RARb:RXRa (NR concentration 270 nM, RXRa partner concentration 90 nM)
Outline: as §1

Sequence | PBM binding z-score [1] | PBM binding z-score [2] | PBM binding z-score [3] | PBM binding z-score [4] | PBM binding z-score [5] | PBM binding z-score [6] | PBM binding z-score [7] | PBM binding z-score [8] | PBM binding z-score [9] | PBM binding z-score [10] | PBM binding z-score [11] | PBM binding z-score [12] | PBM binding z-score [13] | PBM binding z-score [14] | PBM binding z-score [15] | PBM binding z-score [16] | PBM binding z-score [17] | PBM binding z-score [18] | PBM binding z-score [19] | PBM binding z-score [20]
GGAACGAGGGCAAGTTGATATCAGAGTTTGATGG | 0.903 | 0.358 | -0.105 | 0.453 | -0.362 | 1.73 | 1.22 | 1 | 0.0363 | 0.552 | 3.98 | 2.65 | 0.634 | 0.177 | 0.61 | 0.864 | 0.655 | 0.687 | -0.152 | 2.57
GCAACGAGGGCATTCGAGTTGATAGCATGGCGAT | 0.802 | 1.56 | -0.374 | 0.0313 | -0.641 | 1.15 | 0.475 | 0.0611 | -0.488 | -0.307 | 1.69 | 1.13 | -0.431 | -0.39 | -0.299 | 3.66 | 1.02 | 0.56 | -0.554 | 1.69
GCATATAGGTAATACAAGGTGAAAGTCCGATTGT | 2.2 | 2.59 | 0.161 | 0.649 | -0.271 | 1.68 | 1.37 | 1.36 | 0.636 | 0.931 | 4.15 | 3.2 | 1.3 | 0.902 | 0.296 | 0.502 | 0.135 | 0.993 | 0.75 | 0.523
GCTGCTAGGTCAGGTTGGTCAGTTAACGGGTACG | 1.25 | 0.792 | 0.267 | 0.719 | 0.0842 | 1.6 | 0.425 | 0.836 | -0.54 | -0.0172 | 2.8 | 2.15 | -1 | -0.445 | 0.781 | 0.391 | 0.149 | 0.719 | -0.401 | 3.21
TGAGACAGGTGAAGGTAACTCAGGTACGCAGTCG | -0.213 | 1.11 | -0.351 | 0.233 | -0.678 | 0.549 | 0.639 | 0.251 | 0.211 | -0.17 | -0.0775 | 0.991 | 0.178 | -0.801 | 0.0963 | -0.189 | -0.538 | 0.124 | -0.0291 | 0.697
ACTTACGGGTCAACGAGGTTCTAGCACGCGTATA | 6.65 | 4.04 | 0.325 | 3.66 | 0.336 | 5.59 | 5.12 | 4.83 | 1.82 | 3.67 | 3.33 | 3.8 | 1.11 | 0.889 | 2.64 | 4.32 | 0.435 | 4.17 | 0.866 | 4.12
ATCTCTATGTAAAGATAGTTCAGTGAATGCAAAT | -0.132 | 0.583 | 0.163 | 0.261 | 0.232 | 0.222 | 0.759 | 0.0606 | 0.319 | 0.173 | -0.623 | -0.061 | 0.754 | 1.67 | 0.106 | 0.604 | 0.457 | 0.433 | 0.866 | 0.242
CTCGAAAGGTAGGTTGAGGTGAGTATACGGATAA | 0.719 | -0.128 | -0.2 | -0.0661 | -0.508 | 0.424 | 0.0538 | 0.173 | 0.0647 | 0.104 | -0.151 | 0.611 | 0.405 | 0.253 | 0.0947 | 0.293 | -0.116 | 0.461 | -0.0281 | 0.475
TCTTGTAGATCAAGCAGTTTAAGAAAGCCTGAGT | 0.227 | 0.026 | -0.29 | 0.14 | -0.263 | 0.321 | -0.75 | 1.11 | 2.54 | 2.03 | 1.32 | 0.194 | 0.902 | -0.105 | -0.414 | 0.133 | -0.14 | 0.0935 | -0.0919 | -0.137
TCATATAGGTAAAACAGGTGAAAGTCGGCATCTA | 1.42 | 1.1 | 0.257 | 1.01 | 0.235 | 1.82 | 1.12 | 2.64 | 4.06 | 3.67 | 3.88 | 2.77 | 0.289 | 1.07 | 1.06 | 0.972 | 0.0725 | 1.62 | 1.05 | 0.579
CGAGACAGGTGAAAGGTAACTCAGTCTGGTACGC | 0.533 | 0.602 | -0.513 | 0.732 | -0.851 | 3.47 | 5.43 | 6.27 | 4.23 | 6.7 | 1.78 | 2.95 | 0.301 | -1.14 | 1.05 | 0.75 | -0.102 | 1.92 | -0.282 | 1.19
GATACAGCGTCAGCTAGAGGCCAGAGTATGGAAA | -1.06 | -0.907 | -0.84 | -1.11 | -1.5 | -1.18 | 0.184 | -0.842 | -0.638 | -1 | -0.984 | -0.61 | -2.52 | -1.12 | -1.09 | -0.922 | -0.376 | -0.685 | -1.14 | -0.322
TCTTGTAGATCAGCAGGGTAAGAAAGCTGGCCAA | -0.168 | -0.124 | -0.627 | -0.0454 | -0.559 | 0.26 | -0.512 | 1.17 | 2.55 | 1.82 | 1.81 | 0.207 | -0.22 | -0.694 | -0.287 | 0.0405 | -0.245 | 0.188 | -0.0241 | -0.199
